The structures appear in SMILES notation. In all, about 310,000 compounds went through this assay and about 14,000 (4.5%) showed an effect of 50% or more. Effects have a minus sign here. The list comes from a sample in which strong results are over-represented; it also holds similar structures and randomly drawn compounds.

Data on 46 compounds can be found in PMC4336329 (PLoS ONE, 2015).
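Further: peak tail current of the secondary pulse compared with the same well before compound.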

Chain of human ether-à-go-go-related gene (hERG) potassium channel (Q12809 whole entry, looked up): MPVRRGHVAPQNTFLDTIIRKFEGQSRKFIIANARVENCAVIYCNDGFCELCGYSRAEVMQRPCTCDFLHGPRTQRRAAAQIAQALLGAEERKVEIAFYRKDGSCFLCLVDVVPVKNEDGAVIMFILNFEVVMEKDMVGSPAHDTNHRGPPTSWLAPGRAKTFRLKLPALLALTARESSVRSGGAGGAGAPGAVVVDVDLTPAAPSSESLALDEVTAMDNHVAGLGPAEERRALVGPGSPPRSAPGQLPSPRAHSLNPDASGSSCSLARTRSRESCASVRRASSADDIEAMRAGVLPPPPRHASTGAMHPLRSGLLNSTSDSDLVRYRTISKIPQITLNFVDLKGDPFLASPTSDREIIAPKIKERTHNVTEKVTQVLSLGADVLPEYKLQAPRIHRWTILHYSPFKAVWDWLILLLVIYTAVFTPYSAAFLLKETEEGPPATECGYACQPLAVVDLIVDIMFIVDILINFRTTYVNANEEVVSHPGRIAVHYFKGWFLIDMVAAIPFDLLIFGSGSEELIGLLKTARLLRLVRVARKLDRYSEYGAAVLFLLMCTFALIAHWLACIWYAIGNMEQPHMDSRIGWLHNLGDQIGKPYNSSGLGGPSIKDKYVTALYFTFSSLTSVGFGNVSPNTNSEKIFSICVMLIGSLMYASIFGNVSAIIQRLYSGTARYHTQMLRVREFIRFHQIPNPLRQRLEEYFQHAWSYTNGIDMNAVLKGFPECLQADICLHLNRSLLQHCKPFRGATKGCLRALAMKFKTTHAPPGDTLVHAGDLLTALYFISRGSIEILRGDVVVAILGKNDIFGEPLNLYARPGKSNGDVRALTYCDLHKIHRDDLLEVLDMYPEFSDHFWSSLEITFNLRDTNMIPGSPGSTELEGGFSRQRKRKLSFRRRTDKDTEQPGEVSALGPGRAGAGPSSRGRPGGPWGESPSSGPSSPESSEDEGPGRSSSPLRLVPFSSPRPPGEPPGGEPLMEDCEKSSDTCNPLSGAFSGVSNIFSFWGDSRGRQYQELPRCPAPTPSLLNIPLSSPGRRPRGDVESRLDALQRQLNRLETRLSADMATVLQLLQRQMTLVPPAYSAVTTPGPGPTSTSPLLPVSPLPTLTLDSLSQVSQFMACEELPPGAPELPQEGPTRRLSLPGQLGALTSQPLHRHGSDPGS

The test has as its target human ether-à-go-go-related gene (hERG) potassium channel (human, UniProt Q12809). Briefly: primary screen, population patch clamp on CHO cells stably expressing hERG; higher = less effect of the substance.
`CCS(=O)(=O)NCC(c1cccnc1)N1CCN(c2ccccc2)CC1` (stereo not shown): the “hERG current change (%, negative = inhibition) at 10uM” value was -28.1%.

Turning to `Cc1cc(C)nc(N2CCC(C(=O)NNC(=O)Cc3ccccc3)CC2)n1`, the “hERG current change (%, negative = inhibition) at 10uM” value is recorded as 8.85%.

As for `COc1ccccc1S(=O)(=O)Cc1ccc(C(=O)NCCCN2CCN(c3ccc(F)cc3)CC2)o1`, the “hERG current change (%, negative = inhibition) at 10uM” value was -79.2%.

Take `Fc1ccc2[nH]c3c(NCc4ccccc4)ncnc3c2c1`: the “hERG current change (%, negative = inhibition) at 10uM” value was 10.5%.

Take `CCCCn1c(N)c(Sc2ccc([N+](=O)[O-])cc2)c(=O)[nH]c1=O`: the “hERG current change (%, negative = inhibition) at 10uM” value is recorded as -79.5%.

On to `CCN(CC(=O)Nc1ccccc1OC)C(=O)c1ccc(NS(=O)(=O)c2ccc(C(C)=O)cc2)cc1`, for which the “hERG current change (%, negative = inhibition) at 10uM” value is 0.13%.

As for `COc1ccc(C(CNC(=O)c2cc3ccccc3o2)N2CCCC2)cc1` (stereo not shown), the “hERG current change (%, negative = inhibition) at 10uM” value is reported as -38.6%.

Turning to `COc1ccccc1OCC(=O)Nc1ccc2c(c1)C(=O)N(CC1CCCO1)C2=O` (stereo not shown), the “hERG current change (%, negative = inhibition) at 10uM” value is -19.3%.

Consider `CCN(CC)CCNC(=O)c1ccc(NC(=O)Cc2ccsc2)cc1`, for which the “hERG current change (%, negative = inhibition) at 10uM” value is 15.6%.

In the case of `NC(=O)c1ccccc1NC(=O)NC1CCCCC1`, the “hERG current change (%, negative = inhibition) at 10uM” value was -6.68%.

For `COc1ccc(N2CCN(C(=O)COC(=O)CCOc3ccc(C)cc3)CC2)cc1`, the “hERG current change (%, negative = inhibition) at 10uM” value is reported as 9.09%.

Consider `O=C(c1ccc(Br)cc1)c1cc([N+](=O)[O-])ccc1N1CCCCC1`, for which the “hERG current change (%, negative = inhibition) at 10uM” value is -25.3%.

Take `O/N=C1/C2C3CC4C5C3C1C5C1(OCCO1)C42` (stereo not shown): the “hERG current change (%, negative = inhibition) at 10uM” value is 4.44%.

For `CC12CCC(C(=O)Nc3nc4ccccc4s3)(OC1=O)C2(C)C` (stereo not shown), the “hERG current change (%, negative = inhibition) at 10uM” value was 2.26%.

As for `COc1ccc(/C=c2/sc3nc(-c4ccccc4)c(-c4ccccc4)n3c2=O)cc1`, the “hERG current change (%, negative = inhibition) at 10uM” value was -13.9%.

As for `Cc1ccc(NC(=O)COc2ccc(CCO)cc2-n2nc3ccccc3n2)cc1C`, the “hERG current change (%, negative = inhibition) at 10uM” value is listed as 6.89%.

As for `O=C(O)COn1c(-c2ccccc2)nc2ccc([N+](=O)[O-])cc21`, the “hERG current change (%, negative = inhibition) at 10uM” value is on record as 11.3%.

On to `Cn1c(CCN2CCOCC2)nc2cc(NC(=O)COc3ccccc3)ccc21`, for which the “hERG current change (%, negative = inhibition) at 10uM” value is recorded as -15.1%.

With `O=C(C1CCN(c2ncnc3c2nc2n3CCCCC2)CC1)N1CCCCC1`, the “hERG current change (%, negative = inhibition) at 10uM” value stood at 16%.

Consider `O=C(c1ccccc1-c1nc(-c2ccc(F)cc2)no1)N1CCCC1`, for which the “hERG current change (%, negative = inhibition) at 10uM” value was -30.8%.

Turning to `O=C1CC(C(=O)NC2CCCCC2)C2(CCCCC2)O1` (stereo not shown), the “hERG current change (%, negative = inhibition) at 10uM” value amounted to -1.23%.

In the case of `CSc1ccc(-c2nc(CN3CCCCC3c3cccnc3)c(C)o2)cc1` (stereo not shown), the “hERG current change (%, negative = inhibition) at 10uM” value is -19.8%.

`Cc1nc(CN2CCN(C(=O)c3ccc(C(C)(C)C)cc3)CC2)cs1.Cl`: the “hERG current change (%, negative = inhibition) at 10uM” value is -3.25%.

Consider `O=c1[nH]c(CN2CCN(S(=O)(=O)/C=C/c3ccccc3)CC2)nc2cc(Cl)ccc12`, for which the “hERG current change (%, negative = inhibition) at 10uM” value is reported as -65.8%.

Turning to `Cc1oc(-c2cccs2)nc1CN1CCN(CC(C)C)C(CCO)C1` (stereo not shown), the “hERG current change (%, negative = inhibition) at 10uM” value came to 5.96%.

Take `CN1C(=O)/C(=C/c2cccc(Cl)c2)Sc2ccc(C(=O)N3CCCC3)cc21`: the “hERG current change (%, negative = inhibition) at 10uM” value was -49.7%.

As to `COc1ccc(CN2CCN(CCC(C)C)C(CCO)C2)cc1Cn1cncn1` (stereo not shown), the “hERG current change (%, negative = inhibition) at 10uM” value is given as 1.78%.

Regarding `C/C(=N\OC(=O)c1c(-c2ccccc2Cl)noc1C)c1nccs1`, the “hERG current change (%, negative = inhibition) at 10uM” value was -2.44%.

Consider `Cc1ccc(C)c(S(=O)(=O)N2CCCOC2CNC(=O)C(=O)NCc2ccco2)c1` (stereo not shown), for which the “hERG current change (%, negative = inhibition) at 10uM” value is on record as 11.6%.

As to `O=C(NCCc1ccccn1)c1cc(-c2ccccc2Cl)nc2ccccc12`, the “hERG current change (%, negative = inhibition) at 10uM” value amounted to -2.8%.

For the compound `COc1ccc(CCN(C)CCC(=O)Nc2cc(C)ccc2C)cc1OC`, the “hERG current change (%, negative = inhibition) at 10uM” value is given as -55.6%.

With `N=c1c(-c2nc3ccccc3[nH]2)cc(C(=O)c2cccs2)nn1-c1ccccc1`, the “hERG current change (%, negative = inhibition) at 10uM” value is reported as -50.2%.

`O=C(NC(=S)Nc1ccc2nc[nH]c2c1)c1ccccc1`: the “hERG current change (%, negative = inhibition) at 10uM” value is recorded as 12.4%.

In the case of `CCNc1nc(NCC)n2c(SCC(=O)Nc3ccccc3Cl)nnc2n1`, the “hERG current change (%, negative = inhibition) at 10uM” value was found to be 11%.

Take `Nc1nnc(SCC(=O)Nc2cccc(S(=O)(=O)N3CCOCC3)c2)s1`: the “hERG current change (%, negative = inhibition) at 10uM” value came out at 24.1%.

In the case of `CC(C)OCCCn1c(=O)c2ccccc2n2c(CCC(=O)O)nnc12`, the “hERG current change (%, negative = inhibition) at 10uM” value is 29.3%.

Turning to `O=C(OCC(=O)N1CCN(C(=O)c2ccco2)CC1)c1ccccc1C(=O)c1ccc(Cl)cc1`, the “hERG current change (%, negative = inhibition) at 10uM” value was -64.8%.

As to `O=C(NCc1ccccc1)C(=O)NCC1OCCN1C(=O)c1cccs1` (stereo not shown), the “hERG current change (%, negative = inhibition) at 10uM” value was -65.3%.

With `CC(C)CCn1c(SCCN2CCOCC2)nc2c1c(=O)[nH]c(=O)n2C`, the “hERG current change (%, negative = inhibition) at 10uM” value was found to be -17.7%.

For `COc1ccc(-n2nc(C(=O)NCC(=O)N3CCN(c4ccccn4)CC3)c3ccccc3c2=O)cc1`, the “hERG current change (%, negative = inhibition) at 10uM” value is on record as -34.3%.

On to `OCC1(Cc2ccccc2C(F)(F)F)CCN(Cc2cccc3cnccc23)CC1`, for which the “hERG current change (%, negative = inhibition) at 10uM” value is given as -11%.

For `CC(C)(C)C(=O)OCCn1c(=O)c2cc3c(=O)n(CCOC(=O)C(C)(C)C)c(=O)c3cc2c1=O`, the “hERG current change (%, negative = inhibition) at 10uM” value is listed as 25.5%.

For `CCCN(CC(=O)Nc1ccccc1C)C(=O)CCl`, the “hERG current change (%, negative = inhibition) at 10uM” value was -0.969%.

As to `COc1cccc(CCNCc2ccc(SC)cc2)c1.O=C(O)C(=O)O`, the “hERG current change (%, negative = inhibition) at 10uM” value is -67.7%.

On to `CCN(CCO)c1nc(N2CCCCC2)c2cnn(C)c2n1`, for which the “hERG current change (%, negative = inhibition) at 10uM” value is listed as 3.12%.

In the case of `COc1ccc(NC(=O)CCC(=O)c2cccs2)cc1Cl`, the “hERG current change (%, negative = inhibition) at 10uM” value was determined as 17.6%.
